Data on 20 compounds can be found in PubChem BioAssay.

Assay [1] in a line: liver-stage malaria parasite load reduction – cell-based, known kinase inhibitor set, luminescence, hepatoma host viability (AID 624392).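 Note: infected cells incubated roughly two days before readout.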 Conditions: Plasmodium liver stage in hepatoma cells, luciferase luminescence, concentration not given here; liver cell % of control: measured here: host liver cell viability; parasite % of control: stronger effect = lower value.
Assay [2] can be described thus: altered dexamethasone sensitivity, NF-kB reporter, cell-based, luciferase, IL-1B stimulus (AID 624486).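 For percent of negative control (+Dex): 100% = mean signal of vehicle control wells on the plate.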 Conditions: IL-1B + dexamethasone, luminescence; percent of negative control (+Dex): actives lie on both sides, concentration not given here; z-score: measured here: IL-1B alone, no Dex.
Assay [3] deals with Cellular tumor antigen p53 (Homo sapiens) (UniProt P04637). As to the kind of experiment: GFP-p53 level modulators in HPV16+ cells – imaging, known kinase inhibitor set, EGFP/DsRed ratio (AID 1053116).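 Note: cells exposed to compounds for 24 h at 37 °C before reading.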 Conditions: GFP-p53 stability, stronger effect = higher value; EGFP object count: measured here: GFP-p53 positive objects count.
Sequence of Cellular tumor antigen p53 (Homo sapiens) (P04637 whole entry, looked up): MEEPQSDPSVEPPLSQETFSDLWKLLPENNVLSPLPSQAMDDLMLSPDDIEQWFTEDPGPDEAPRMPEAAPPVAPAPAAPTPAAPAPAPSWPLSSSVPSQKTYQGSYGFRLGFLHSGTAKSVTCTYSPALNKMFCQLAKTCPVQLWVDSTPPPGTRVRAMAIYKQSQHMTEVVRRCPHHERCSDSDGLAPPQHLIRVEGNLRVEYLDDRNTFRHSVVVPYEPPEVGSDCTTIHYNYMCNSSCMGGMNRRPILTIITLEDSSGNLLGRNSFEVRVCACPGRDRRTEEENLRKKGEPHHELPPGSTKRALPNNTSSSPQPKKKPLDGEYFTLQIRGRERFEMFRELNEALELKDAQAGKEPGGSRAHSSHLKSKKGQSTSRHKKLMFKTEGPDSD
A short description of assay [4]: inducers of IRF3 signaling, differentiated THP-1 – cell-based, PMA-stimulated THP-1, luminescence (AID 1053176). Conditions: PMA-differentiated THP-1, IRF3 reporter luminescence; stronger effect = higher value.

“And” between values parts separate entries of the source, which are not always exact repeats. Equal entries are not always repeated. The source made the active and inactive calls. The rule behind the calls is not given here.

Take `O=C1NC(=NCCc2cccc(Cl)c2)SC1=Cc1ccc2ncccc2c1`: in assay [1], the liver cell % of control stood at 131% and the parasite % of control is 170% (inactive). For the same compound, in assay [2], the percent of negative control (+Dex) was 89.5% (inactive) and the z-score was -0.11. In assay [3], the EGFP object count came to 15 and the EGFP/DsRed ratio was 0.216 (inactive). The fraction signal in assay [4] was -0.0025 (inactive).

For the compound `Cn1c(=O)c(-c2ccccc2Cl)cc2cnc(NC3CCOCC3)nc21`, in assay [1], the liver cell % of control was 100% and the parasite % of control was 252% (inactive). Further, in assay [2], the percent of negative control (+Dex) was 93% (inactive) and the z-score was -0.175. In addition, in assay [3], the EGFP object count stood at 1 and the EGFP/DsRed ratio was 0.00654 (inactive). Further, in assay [4], the fraction signal was -0.0055 (inactive).

On to `CC(CO)Nc1cc(-c2[nH]c3cccnc3c2-c2ccc(F)cc2)ccn1` (stereo not given), for which, in assay [1], the liver cell % of control was found to be 124% and the parasite % of control was 78.1% (inactive). In addition, in assay [2], the percent of negative control (+Dex) is 85.5% (inactive) and the z-score is -0.435. Also, in assay [3], the EGFP object count came out at 4.5 and the EGFP/DsRed ratio is 0.0626 (inactive). Further, the fraction signal in assay [4] is -0.0075 (inactive).

Regarding `COc1ccc(F)cc1C(=O)c1cnc(NC2CCN(S(C)(=O)=O)CC2)nc1N`, in assay [1], the liver cell % of control came out at 97.2% and the parasite % of control is 587% (inactive). In addition, in assay [2], the percent of negative control (+Dex) was 96.5% (inactive) and the z-score is -0.18. Besides, in assay [3], the EGFP object count turned out to be 4.5 and the EGFP/DsRed ratio was 0.0651 (inactive). Further, the fraction signal in assay [4] was -0.009 (inactive).

For `O=C1NC(=NCc2ccccc2Cl)SC1=Cc1ccc2ncccc2c1`, in assay [1], the liver cell % of control is 108% and the parasite % of control is 42.1% (inactive). Further, in assay [2], the percent of negative control (+Dex) was 95% (inactive) and the z-score is -0.715. Further, in assay [3], the EGFP object count is 9 and the EGFP/DsRed ratio is 0.384 (inactive). The fraction signal in assay [4] is -0.0075 (inactive).

As for `Cn1cc(C2=C(c3c4n(c5ccccc35)CC(CN)C4)C(=O)NC2=O)c2ccccc21` (stereo not given), in assay [1], the liver cell % of control was determined as 97.6% and the parasite % of control was 48.9% (inactive). In assay [2], the percent of negative control (+Dex) was 100% (inactive) and the z-score is -0.23. Moreover, in assay [3], the EGFP object count was 6.5 and the EGFP/DsRed ratio was 0.00726 (inactive). Moreover, the fraction signal in assay [4] is -0.005 (inactive).

For `COc1cc(F)c(F)cc1C(=O)c1cnc(NC2CCN(S(C)(=O)=O)CC2)nc1N`, in assay [1], the liver cell % of control amounted to 107% and the parasite % of control was 392% (inactive). Also, in assay [2], the percent of negative control (+Dex) was 79% (inactive) and the z-score was -1.08. Further, in assay [3], the EGFP object count amounted to 1 and the EGFP/DsRed ratio was 0.11 (inactive). For the same compound, the fraction signal in assay [4] was -0.003 (inactive).

On to `O=C1NC(=NCc2ccccn2)SC1=Cc1ccc2ncccc2c1`, for which, in assay [1], the liver cell % of control came out at 105% and the parasite % of control was 37.5% (inactive). Also, in assay [2], the percent of negative control (+Dex) is 94% (inactive) and the z-score was 0.165. In addition, in assay [3], the EGFP object count was 6.5 and the EGFP/DsRed ratio was 0.264 (inactive). In addition, in assay [4], the fraction signal was 0.01 (inactive).

As to `Cn1cc(C2=C(c3cccc(Br)c3)C(=O)NC2=O)c2ccccc21`, in assay [1], the liver cell % of control came to 153% and the parasite % of control was 39.5% (inactive). Further, in assay [2], the percent of negative control (+Dex) is 110% (inactive) and the z-score is -0.515. Moreover, in assay [3], the EGFP object count was 3.5 and the EGFP/DsRed ratio was 0.13 (inactive). The fraction signal in assay [4] was 0.0055 (inactive).

For `Cn1cc(C2=C(c3cn(CCCCCO)c4ccccc34)C(=O)NC2=O)c2ccccc21`, in assay [1], the liver cell % of control was 97.8% and the parasite % of control was 31.3% (inactive). For the same compound, in assay [2], the percent of negative control (+Dex) is 101% (inactive) and the z-score is -1.23. In assay [3], the EGFP object count is 18.5 and the EGFP/DsRed ratio is 0.347 (inactive). Also, the fraction signal in assay [4] was -0.0115 (inactive).

As to `Cn1cc(C2=C(c3ccsc3)C(=O)NC2=O)c2ccccc21`, in assay [1], the liver cell % of control came out at 108% and the parasite % of control is 30% (inactive). Further, in assay [2], the percent of negative control (+Dex) was 92.5% (inactive) and the z-score is -0.045. In assay [3], the EGFP object count was 3.5 and the EGFP/DsRed ratio was 0.27 (inactive). Further, the fraction signal in assay [4] is -0.0155 (inactive).

As for `Cn1cc(C2=C(c3cccc(OCC(O)CO)c3)C(=O)NC2=O)c2cc(F)ccc21` (stereo not given), in assay [1], the liver cell % of control amounted to 125% and the parasite % of control is 31.6% (inactive). Further, in assay [2], the percent of negative control (+Dex) was 97% (inactive) and the z-score worked out at 0.67. Also, in assay [3], the EGFP object count was found to be 8 and the EGFP/DsRed ratio was 0.21 (inactive). Moreover, the fraction signal in assay [4] is -0.0075 (inactive).

On to `CNCCCn1cc(C2=C(c3cn(C)c4ccccc34)C(=O)NC2=O)c2ccccc21`, for which, in assay [1], the liver cell % of control worked out at 82% and the parasite % of control is 60.5% (inactive). Also, in assay [2], the percent of negative control (+Dex) is 102% (inactive) and the z-score was 0.035. In assay [3], the EGFP object count was determined as 2.5 and the EGFP/DsRed ratio was 0.00316 (inactive). In assay [4], the fraction signal is -0.0095 (inactive).

As to `Cn1cc(C2=C(c3cn(C)c4cc(C(N)=O)ccc34)C(=O)NC2=O)c2ccccc21`, in assay [1], the liver cell % of control amounted to 96.9% and the parasite % of control was 59.1% (inactive). In assay [2], the percent of negative control (+Dex) is 95% (inactive) and the z-score is -0.22. For the same compound, in assay [3], the EGFP object count worked out at 56.5 and the EGFP/DsRed ratio was 0.829 (active). Besides, in assay [4], the fraction signal was -0.0005 (inactive).

For `CN(C)CC1CCn2c(c(C3=C(c4cn(C)c5ccccc45)C(=O)NC3=O)c3ccccc32)C1` (stereo not given), in assay [1], the liver cell % of control was 80.7% and 77.1%; the parasite % of control is 27.7% (inactive) and 36.4% (inactive). Also, in assay [2], the percent of negative control (+Dex) was 97% (inactive) and 96.5% (inactive); the z-score is -0.715 and -0.17. Moreover, in assay [3], the EGFP object count was 13.5 and 7.5; the EGFP/DsRed ratio is 0.0249 (inactive) and 0.0159 (inactive). In assay [4], the fraction signal was -0.0005 (inactive) and -0.0055 (inactive).

On to `CS(=O)(=O)CCCn1c(=O)c(Oc2ccc(F)cc2F)cc2cnc(NC3CCOCC3)nc21`, for which, in assay [1], the liver cell % of control was 98.7% and the parasite % of control is 51.4% (inactive). Moreover, in assay [2], the percent of negative control (+Dex) is 101% (inactive) and the z-score came out at 0.05. Besides, in assay [3], the EGFP object count stood at 1 and the EGFP/DsRed ratio was 0.0135 (inactive). The fraction signal in assay [4] is -0.009 (inactive).

Turning to `Cc1nc2sc3c(N)ncnc3c2c(C)c1C`, in assay [1], the liver cell % of control worked out at 140% and the parasite % of control was 42% (inactive). In addition, in assay [2], the percent of negative control (+Dex) is 77.5% (inactive) and the z-score is -1.64. Besides, in assay [3], the EGFP object count is 5 and the EGFP/DsRed ratio was 0.308 (inactive). Besides, the fraction signal in assay [4] is -0.003 (inactive).

As to `Nc1c(C(=O)c2cccc(C#CCN3CCCCC3)c2)cnn1-c1ccc(F)cc1`, in assay [1], the liver cell % of control was determined as 91.6% and the parasite % of control is 50.5% (inactive). In assay [2], the percent of negative control (+Dex) is 101% (inactive) and the z-score worked out at 0.935. In addition, in assay [3], the EGFP object count was determined as 1.5 and the EGFP/DsRed ratio was 0.0667 (inactive). Besides, in assay [4], the fraction signal was 0.0075 (inactive).

On to `O=c1c(Oc2ccc(F)cc2F)cc2cnc(NC3CCOCC3)nc2n1C1CCS(=O)(=O)CC1`, for which, in assay [1], the liver cell % of control is 120% and the parasite % of control was 83.4% (inactive). In assay [2], the percent of negative control (+Dex) is 97% (inactive) and the z-score was -0.26. In addition, in assay [3], the EGFP object count amounted to 3 and the EGFP/DsRed ratio was 0.101 (inactive). Also, in assay [4], the fraction signal is -0.0075 (inactive).

As to `COc1ccccc1C(=O)c1cnc(NC2CCN(S(C)(=O)=O)CC2)nc1N`, in assay [1], the liver cell % of control is 100% and the parasite % of control is 96.6% (inactive). Also, in assay [2], the percent of negative control (+Dex) is 85% (inactive) and the z-score was -1.16. Moreover, in assay [3], the EGFP object count came to 5 and the EGFP/DsRed ratio is 0.0796 (inactive). Also, in assay [4], the fraction signal is 0.0015 (inactive).
